The nature of assay [1]: NCI Yeast Anticancer Drug Screen. Data for the rad50 strain (AID 155).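 Further: 0% = growth of vehicle-only cultures of the same strain.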 The following applies: S. cerevisiae rad50 strain growth inhibition, stronger effect = higher value. Put shortly:
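DNA repair mutant yeast, compound exposure, growth read-out; inhibition is taken relative to vehicle.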

A short description of assay [2]: NCI Yeast Anticancer Drug Screen. Data for the mec2-1 strain (AID 157). The following applies: S. cerevisiae mec2-1 strain, stronger effect = higher value. In a few lines: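 Compounds were applied to mec2-1 yeast cells. Their growth was then compared with that of vehicle-treated cultures to give growth inhibition.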
Assay [3] is described as follows: NCI Yeast Anticancer Drug Screen. Data for the sgs1 mgt1 strain (AID 161).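 Further: 0% = growth of cultures given vehicle only.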 The following applies: S. cerevisiae sgs1 mgt1 strain, stronger effect = higher value. Put shortly: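 Percent growth inhibition was derived by comparing compound-exposed mutant yeast with vehicle-exposed cultures. The strain carries alterations in DNA damage repair.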
Assay [4] can be described thus: NCI Yeast Anticancer Drug Screen. Data for the cln2 rad14 strain (AID 165).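 Further: 0% = growth equal to vehicle treated cultures.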 To be noted: S. cerevisiae cln2 rad14 strain, stronger effect = higher value. Put shortly: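 Strain: cln2 rad14 yeast, altered in cell cycle control and DNA damage repair. Read-out: growth inhibition vs vehicle.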
The nature of assay [5]: NCI Yeast Anticancer Drug Screen. Data for the bub3 strain (AID 167). To be noted: S. cerevisiae bub3 mutant strain, stronger effect = higher value. Put shortly:
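In this screen, a yeast mutant lacking normal mitotic checkpoint function is challenged with compound. Relative growth versus vehicle gives the inhibition value.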

Assay [6] can be described thus: NCI Yeast Anticancer Drug Screen. Data for the mlh1 rad18 strain (AID 175). The following applies: S. cerevisiae mlh1 rad18 strain growth inhibition, stronger effect = higher value. In a few lines: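 A repair-deficient yeast strain is exposed to test compound, and growth is scored relative to vehicle-treated controls.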
Setting [7] is: at 5.0 µM (retest, dose inferred, filed as 0.5).
[8] abbreviates: at 50.0 µM (retest, dose inferred, filed as 5.0).

Each structure is given as a SMILES string. The panel holds about 79,000 compounds, 15% with a hit somewhere; the sample as a whole holds those more often. A number with no mark means an inactive call. Activity calls are given as the source filed them. No stated cut-off is given here; in the data, active means growth inhibition above about 70%; inactive means the rest.

Regarding `COc1cc2c(cc1OC)C(=O)C(C)(c1ccccc1)NC2` (configuration not stated), the growth inhibition in assay [1] (setting [7]) was 20%; in assay [1] (setting [8]), 2%; in assay [1] (at 50.0 µM) it was 91.9% (active); in assay [2] (setting [7]) it was 9%; in assay [2] (setting [8]) it was 42%; in assay [2] (at 50.0 µM) it was 98.8% (active). Further, the growth inhibition in assay [3] (setting [7]) was 3%; in assay [3] (setting [8]), -1%; in assay [3] (at 50.0 µM) it was 92.4% (active); in assay [4] (setting [7]), 10%; in assay [4] (setting [8]) it was 56%; in assay [4] (at 50.0 µM), 99.5% (active). The growth inhibition in assay [5] (setting [7]) was 2%; in assay [5] (setting [8]), 31%; in assay [5] (at 50.0 µM), 97.3% (active); in assay [6] (setting [7]) it was 4%; in assay [6] (setting [8]), -3%; in assay [6] (at 50.0 µM) it was 97.8% (active).

Regarding `O=c1c(Cc2c[nH]c3ccccc23)coc2ccccc12`, the growth inhibition in assay [1] (setting [7]) was 0%; in assay [1] (setting [8]), 95% (active); in assay [1] (at 50.0 µM), 24.2%; in assay [2] (setting [7]) it was 8%; in assay [2] (setting [8]), 91% (active); in assay [2] (at 50.0 µM) it was 7.85%. In addition, the growth inhibition is 3% in assay [3] (setting [7]); 84% (active) in assay [3] (setting [8]); 51.1% in assay [3] (at 50.0 µM); 10% in assay [4] (setting [7]); 92% (active) in assay [4] (setting [8]); -69.5% in assay [4] (at 50.0 µM). The growth inhibition in assay [5] (setting [7]) was 9%; in assay [5] (setting [8]) it was 98% (active); in assay [5] (at 50.0 µM), 14.1%; in assay [6] (setting [7]), 0%; in assay [6] (setting [8]), 95% (active); in assay [6] (at 50.0 µM), 21.8%.

With `O=C1c2ccccc2CN1Cc1ccc(Cl)c(Cl)c1`, the growth inhibition in assay [1] (setting [7]) was -1%; in assay [1] (setting [8]) it was 93% (active); in assay [1] (at 50.0 µM) it was 84.4% (active); in assay [2] (setting [7]) it was -3%; in assay [2] (setting [8]) it was 95% (active); in assay [2] (at 50.0 µM), 42.2%. Also, the growth inhibition in assay [3] (setting [7]) was -1%; in assay [3] (setting [8]), 96% (active); in assay [3] (at 50.0 µM), 93.1% (active); in assay [4] (setting [7]) it was -1%; in assay [4] (setting [8]), 81% (active); in assay [4] (at 50.0 µM) it was 45.5%. For the same molecule, the growth inhibition in assay [5] (setting [7]) was 3%; in assay [5] (setting [8]), 92% (active); in assay [5] (at 50.0 µM) it was 79.4% (active); in assay [6] (setting [7]), -2%; in assay [6] (setting [8]) it was 91% (active); in assay [6] (at 50.0 µM) it was 65%.

Consider `O=C1C=CC(=Nc2cccc3c2-c2ccccc2C3)O1`, for which the growth inhibition in assay [1] (setting [7]) is 98% (active); in assay [1] (setting [8]), 99% (active); in assay [1] (at 50.0 µM), 99.6% (active); in assay [2] (setting [7]) it was 99% (active); in assay [2] (setting [8]), 99% (active); in assay [2] (at 50.0 µM), 99.6% (active). Also, the growth inhibition in assay [3] (setting [7]) was 99% (active); in assay [3] (setting [8]), 99% (active); in assay [3] (at 50.0 µM), 99.7% (active); in assay [4] (setting [7]), 88% (active); in assay [4] (setting [8]), 99% (active); in assay [4] (at 50.0 µM) it was 99.4% (active). The growth inhibition in assay [5] (setting [7]) is 99% (active); in assay [5] (setting [8]) it was 99% (active); in assay [5] (at 50.0 µM), 99.7% (active); in assay [6] (setting [7]), 99% (active); in assay [6] (setting [8]), 99% (active); in assay [6] (at 50.0 µM), 85.6% (active).

For the molecule `CC1=C/C(=C\c2ccc([N+](=O)[O-])o2)C(=O)O1`, the growth inhibition in assay [1] (setting [7]) was 95% (active); in assay [1] (setting [8]), 99% (active); in assay [1] (at 50.0 µM), 99.3% (active); in assay [2] (setting [7]) it was 86% (active); in assay [2] (setting [8]), 99% (active); in assay [2] (at 50.0 µM), 99.5% (active). The growth inhibition in assay [3] (setting [7]) was 93% (active); in assay [3] (setting [8]) it was 52%; in assay [3] (at 50.0 µM), 99.2% (active); in assay [4] (setting [7]) it was 97% (active); in assay [4] (setting [8]), 99% (active); in assay [4] (at 50.0 µM) it was 99.3% (active). The growth inhibition in assay [5] (setting [7]) is 49%; in assay [5] (setting [8]), 99% (active); in assay [5] (at 50.0 µM) it was 98.8% (active); in assay [6] (setting [7]), 97% (active); in assay [6] (setting [8]), 99% (active); in assay [6] (at 50.0 µM), 99.2% (active).

Consider `Cc1ccc2nc(-c3ccc(N)cc3)sc2c1`, for which the growth inhibition in assay [1] (setting [7]) is 9%; in assay [1] (setting [8]), 42%; in assay [1] (at 50.0 µM), 75% (active); in assay [2] (setting [7]) it was -2%; in assay [2] (setting [8]), 8%; in assay [2] (at 50.0 µM), 34.5%. Besides, the growth inhibition is -2% in assay [3] (setting [7]); 7% in assay [3] (setting [8]); 43.9% in assay [3] (at 50.0 µM); -8% in assay [4] (setting [7]); -6% in assay [4] (setting [8]); 15% in assay [4] (at 50.0 µM). Also, the growth inhibition is 14% in assay [5] (setting [7]); 68% in assay [5] (setting [8]); 72.5% (active) in assay [5] (at 50.0 µM); -1% in assay [6] (setting [7]); 19% in assay [6] (setting [8]); 41.3% in assay [6] (at 50.0 µM).

Regarding `Cn1c(=NCCc2ccccc2)oc2ccc(Cl)cc21`, the growth inhibition in assay [1] (setting [7]) was -6%; in assay [1] (setting [8]), 17%; in assay [1] (at 50.0 µM) it was 6.15%; in assay [2] (setting [7]), -7%; in assay [2] (setting [8]), 9%; in assay [2] (at 50.0 µM), 1.7%. In addition, the growth inhibition in assay [3] (setting [7]) is -7%; in assay [3] (setting [8]), 29%; in assay [3] (at 50.0 µM), 30.3%; in assay [4] (setting [7]) it was -4%; in assay [4] (setting [8]), 16%; in assay [4] (at 50.0 µM), 73% (active). In addition, the growth inhibition in assay [5] (setting [7]) is 4%; in assay [5] (setting [8]), 33%; in assay [5] (at 50.0 µM), 18.6%; in assay [6] (setting [7]), -3%; in assay [6] (setting [8]) it was 25%; in assay [6] (at 50.0 µM), 18.6%.

Consider `CCO/C=C1\N=C(C(O)(c2ccc(Cl)cc2)c2ccc(Cl)cc2)OC1=O`, for which the growth inhibition in assay [1] (setting [7]) is -1%; in assay [1] (setting [8]), 3%; in assay [1] (at 50.0 µM) it was 48.7%; in assay [2] (setting [7]), 1%; in assay [2] (setting [8]), 16%; in assay [2] (at 50.0 µM), 16%. Moreover, the growth inhibition in assay [3] (setting [7]) was -2%; in assay [3] (setting [8]), 1%; in assay [3] (at 50.0 µM), 18.8%; in assay [4] (setting [7]) it was 1%; in assay [4] (setting [8]), -1%; in assay [4] (at 50.0 µM) it was 44.5%. Further, the growth inhibition in assay [5] (setting [7]) is 13%; in assay [5] (setting [8]), 8%; in assay [5] (at 50.0 µM), 43.1%; in assay [6] (setting [7]), -1%; in assay [6] (setting [8]), 10%; in assay [6] (at 50.0 µM) it was 34%.

`CCCC/C=C(/CCCCOCOCCOC)[Si](C)(C)C`: the growth inhibition in assay [1] (setting [7]) is -1%; in assay [1] (setting [8]), -1%; in assay [1] (at 50.0 µM) it was -13.2%; in assay [2] (setting [7]) it was -5%; in assay [2] (setting [8]) it was -2%; in assay [2] (at 50.0 µM), -1.8%. Further, the growth inhibition in assay [3] (setting [7]) was -1%; in assay [3] (setting [8]) it was 6%; in assay [3] (at 50.0 µM), 15.9%; in assay [4] (setting [7]), 1%; in assay [4] (setting [8]) it was -15%; in assay [4] (at 50.0 µM) it was 86.1% (active). Besides, the growth inhibition in assay [5] (setting [7]) was -3%; in assay [5] (setting [8]), -9%; in assay [5] (at 50.0 µM) it was 11.7%; in assay [6] (setting [7]), -8%; in assay [6] (setting [8]), 4%; in assay [6] (at 50.0 µM), 30.8%.

The values are drawn from PubChem BioAssay (NCI).
